The results in this text go back to PubChem BioAssay (EPA / NIEHS).

Results filed as inconclusive are left out. The source made the active and inactive calls. Rule for the calls, unless noted: active = hit-call score of the fitted dose curve at least 0.9, where 1 is the maximum; inactive = score below 0.9.

A short description of test [1]: CCTE_Harrill_HTTr_Viability_MCF7: CCTE's 6-hour Cell Viability Assessment for the High-Throughput Transcriptomics (HTTr) Platform, in MCF-7 cells cultured in DMEM + 10% fetal bovine serum, Harrill Lab (AID 2284010). In a few lines: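 Membrane integrity was scored by high-content imaging of propidium iodide dye exclusion after a 6 h exposure across an eight-point dilution series. Data were fitted bidirectionally relative to DMSO as negative control and baseline.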

The nature of test [2]: CCTE_Harrill_HTTr_Apoptosis_MCF7: CCTE's 6-hour Apoptosis Assessment for the High-Throughput Transcriptomics (HTTr) Platform, in MCF-7 cells cultured in DMEM + 10% fetal bovine serum, Harrill Lab (AID 2284011). In a few lines: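 Read-out: CellEvent Caspase 3/7 Green signal by high content imaging, gain-of-signal indicating apoptosis. MCF-7 cells, DMEM + 10% FBS, eight-point dilution series, 6 h exposure. Curves fitted bidirectionally relative to DMSO negative control.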

Test [3] has as its target bovine Estrogen Receptor (ER), ESR1 (gene 407238) (UniProt P49884). As to the kind of experiment: NVS_NR_bER: NovaScreen (NVS) Nuclear Receptor Binding Assay for bovine Estrogen Receptor (ER) (AID 2283345; active = hit-call score of the fitted dose curve at least 0.9, where 1 is the maximum;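 note: actives lower the bound radioligand count which means they displace the ER ligand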). The essentials:
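Bovine uterine membranes; tritiated or iodinated radioligand; competitive displacement; 18 h; scintillation read; DMSO negative control; 25 uM duplicates, then concentration series for actives.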

The nature of test [4]: ATG_CRE_CIS: Attagene CIS-FACTORIAL HepG2 Assay for human cAMP Responsive Element (CRE) binding protein 3 (AID 2282926). To be noted: HepG2 CRE cis-reporter, Attagene multiplexed mRNA; actives raise or lower the signal. The essentials:
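Endogenous CRE-binding activity in HepG2 is reported through a cis-regulated transfected reporter. Following a day of exposure, mRNA levels are determined by reverse transcription PCR and fluorescent fragment analysis; fits run in both directions versus DMSO.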

The nature of test [5]: ATG_DR4_LXR_CIS: Attagene CIS-FACTORIAL HepG2 Assay for human Liver X Receptor (LXR), DR4 submotif (AID 2282929). The conditions noted are these: HepG2 Attagene DR4 cis-reporter, mRNA transcription; actives raise or lower the signal. The essentials: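 Measures endogenous transcription factor activity via a DR4-driven reporter transcript in human HepG2 cells. Compounds incubated 24 h; mRNA quantified by RT-PCR and capillary electrophoresis, analysed as gain or loss of signal versus DMSO.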

A short description of test [6]: ATG_AP_1_CIS: Attagene CIS-FACTORIAL HepG2 Assay for human Activator Protein 1 (AP-1) (AID 2282931). To be noted: HepG2 Attagene cis-factorial AP-1 reporter mRNA; actives raise or lower the signal. In a few lines: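 Bidirectional concentration-response fitting against DMSO controls. Underlying signal: reporter mRNA from cis-promoter constructs in transiently transfected HepG2, measured after 24 h by RT-PCR and capillary electrophoresis.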

The target in test [7] is Hepatocyte nuclear factor 3-beta (Homo sapiens) (UniProt Q9Y261). Kind of test: ATG_FoxA2_CIS: Attagene CIS-FACTORIAL HepG2 Assay for human Forkhead box A2 (FOXA2) (AID 2282942). To be noted: HepG2 cis-reporter transcription factor activity, 24 h; actives raise or lower the signal. The essentials: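 In transiently transfected human HepG2 cells, promoter-driven reporter mRNA levels after 24 h chemical exposure are determined via RT-PCR with capillary electrophoresis. DMSO serves as baseline for bidirectional fitting.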

The target of test [8] is Hypoxia-inducible factor 1-alpha (Homo sapiens) (UniProt Q16665). As to the kind of experiment: ATG_HIF1a_CIS: Attagene CIS-FACTORIAL HepG2 Assay for human Hypoxia Inducible Factor 1 (HIF1A) (AID 2282951). The conditions noted are these: HepG2 Attagene cis-factorial HIF1a reporter transcription; actives raise or lower the signal. In a few lines: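 In this multiplexed cell assay, HepG2 cells bearing transfected cis reporters are dosed for 24 h and reporter mRNA is read by RT-PCR plus capillary electrophoresis; signal increases and decreases are both scored against DMSO.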

The nature of test [9]: ATG_RORE_CIS: Attagene CIS-FACTORIAL HepG2 Assay for human RAR-related Orphan Receptor Element (RORE) (AID 2282959). To be noted: HepG2 Attagene cis-factorial RORE reporter, mRNA; actives raise or lower the signal. The essentials:
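Fluorescence intensity of reporter-specific cDNA fragments, separated by capillary electrophoresis, gives the signal. Source: HepG2 liver cells transiently transfected with cis-element reporters and exposed 24 h; DMSO-normalized bidirectional fit.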

The nature of test [10]: ATG_Sox_CIS: Attagene CIS-FACTORIAL HepG2 Assay for human SRY-box transcription factor (SOX) (AID 2282960). The conditions noted are these: HepG2 Attagene cis-factorial SOX reporter, mRNA; actives raise or lower the signal. The essentials: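 After 24 h of chemical treatment, transfected HepG2 reporter cells are lysed for total RNA. Transcript levels come from RT-PCR with labelled primer extension and capillary electrophoresis, analysed bidirectionally versus DMSO.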

In test [11] the target is Transcription factor Sp1 (Homo sapiens) (UniProt P08047). Kind of test: ATG_Sp1_CIS: Attagene CIS-FACTORIAL HepG2 Assay for human Specificity Protein 1 (Sp1) (AID 2282961). The conditions noted are these: HepG2 Sp1 cis-reporter transcription, actives raise or lower the signal. The essentials: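 Sp1-driven reporter mRNA, read as capillary electrophoresis fluorescence after RT-PCR, in transiently transfected HepG2 cells dosed for 24 h; signal change in either direction relative to DMSO.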

Test [12] in a line: ATG_TA_CIS: Attagene CIS-FACTORIAL HepG2 Assay for human TA Basal Promoter (AID 2282964). The conditions noted are these: HepG2 Attagene CIS-factorial TA basal promoter reporter; actives raise or lower the signal. The essentials: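 Multiplexed mRNA reporter assay, HepG2, 24 h. Reporter cDNA amplified, 6-FAM primer-extended, HpaI-cut, CE-sized; DMSO = negative control and baseline.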

Test [13] can be described thus: ATG_TCF_b_cat_CIS: Attagene CIS-FACTORIAL HepG2 Assay for human T-Cell-Factor with beta-catenin (TCF/b-cat) (AID 2282965). The conditions noted are these: HepG2 TCF/beta-catenin cis-reporter transcription, actives raise or lower the signal. In a few lines:
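Endogenous transcription factor activity is captured through cis-promoter reporter constructs transiently introduced into human HepG2 liver cells. Induced reporter mRNA is measured after 24 h and fitted bidirectionally relative to DMSO.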

Test [14] can be described thus: ATG_TAL_CIS: Attagene CIS-FACTORIAL HepG2 Assay for human TAL Basal Promoter (AID 2282966).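 Note: background control endpoint measuring basal TAL promoter reporter mRNA not a specific factor.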 To be noted: HepG2 Attagene cis-factorial TAL promoter reporter; actives raise or lower the signal. In a few lines:
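In this cell-based multiplex, HepG2 liver cells bearing cis-promoter reporter constructs are dosed for 24 hours. Total RNA is reverse-transcribed and amplified, labelled fragments are sized by capillary electrophoresis, and signal changes are fitted bidirectionally versus DMSO.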

Test [15] is described as follows: ATG_TGFb_CIS: Attagene CIS-FACTORIAL HepG2 Assay for human Transforming Growth Factor (TGF) (AID 2282967). The conditions noted are these: HepG2 Attagene CIS TGFb reporter, mRNA transcription; actives raise or lower the signal. The essentials: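 Transcript-level reporter readout: HepG2 transfectants, 24 h exposure, RNA to cDNA, reporter-specific PCR, fluorescent primer extension, capillary sizing against ROX standards. Gain- or loss-of-signal relative to DMSO.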

Test [16] is described as follows: ATG_VDRE_CIS: Attagene CIS-FACTORIAL HepG2 Assay for human Vitamin D Receptor Element (VDRE) (AID 2282968). The conditions noted are these: HepG2 VDRE cis-reporter transcription, actives raise or lower the signal. The essentials:
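In transiently transfected HepG2 liver cells, gain or loss of reporter mRNA after 24 h exposure is scored relative to DMSO, using fluorescence detection by capillary electrophoresis of RT-PCR products.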

In test [17] the target is Transcriptional activator Myb (Homo sapiens) (UniProt P10242). Kind of test: ATG_Myb_CIS: Attagene CIS-FACTORIAL HepG2 Assay for human Myeloblastosis (Myb) Proto-Oncogene Transcription Factor (AID 2282986). To be noted: HepG2 Attagene CIS-FACTORIAL Myb reporter transcription; actives raise or lower the signal. The essentials:
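Fluorescence signals from capillary electrophoresis of RT-PCR-amplified reporter cDNA give the read-out. Cells: HepG2 transfected with multiple cis-regulated reporter units. Exposure lasts 24 hours; DMSO defines baseline for gain or loss of signal.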

The target in test [18] is Nuclear respiratory factor 1 (Homo sapiens) (UniProt Q16656). As to the kind of experiment: ATG_NRF1_CIS: Attagene CIS-FACTORIAL HepG2 Assay for human Nuclear Respiratory Factor 1 (NRF1) Orphan Gene (AID 2282987). The conditions noted are these: HepG2 NRF1 cis-element reporter, Attagene multiplex; actives raise or lower the signal. In a few lines:
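Transcriptional reporter readout, one component of a 52-endpoint multiplexed HepG2 panel. Exposure 24 h; mRNA detected via RT-PCR and fluorescent capillary electrophoresis; fitting in both directions against DMSO.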

The nature of test [19]: ATG_NFI_CIS: Attagene CIS-FACTORIAL HepG2 Assay for human Nuclear Factor I (NFI) (AID 2282989). The conditions noted are these: HepG2 cis-regulatory reporter, NFI response element transcription; actives raise or lower the signal. In a few lines: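 After transient transfection of HepG2 with cis-promoter reporter constructs and 24 h dosing, RNA is reverse-transcribed, amplified, 6-FAM end-labelled and HpaI-digested before capillary analysis. Bidirectional curve fitting against DMSO.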

The target in test [20] is Cellular tumor antigen p53 (Homo sapiens) (UniProt P04637). As to the kind of experiment: ATG_p53_CIS: Attagene CIS-FACTORIAL HepG2 Assay for human p53 Transcription Factor (AID 2282994). To be noted: HepG2 p53 cis-element reporter, Attagene mRNA; actives raise or lower the signal. In a few lines: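 HepG2, transient MRTU transfection (cis promoter elements, endogenous TFs); 24 h dosing; RNA isolation, RT-PCR, 6-FAM primer extension, HpaI digest, CE fluorescence; bidirectional fit vs DMSO.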
Chain of Cellular tumor antigen p53 (Homo sapiens) (P04637 whole entry, looked up): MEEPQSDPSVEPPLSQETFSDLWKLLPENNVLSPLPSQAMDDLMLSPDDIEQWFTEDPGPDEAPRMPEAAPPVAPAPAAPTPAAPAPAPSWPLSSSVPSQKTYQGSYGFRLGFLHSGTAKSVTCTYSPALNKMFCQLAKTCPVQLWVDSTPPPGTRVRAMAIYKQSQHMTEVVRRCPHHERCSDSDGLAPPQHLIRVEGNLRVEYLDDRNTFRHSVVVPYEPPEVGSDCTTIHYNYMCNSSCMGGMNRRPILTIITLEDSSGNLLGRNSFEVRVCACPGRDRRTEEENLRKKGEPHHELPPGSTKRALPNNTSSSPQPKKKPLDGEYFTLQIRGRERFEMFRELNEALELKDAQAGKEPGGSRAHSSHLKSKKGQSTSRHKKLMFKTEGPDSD

Chain of Transcriptional activator Myb (Homo sapiens) (P10242 whole entry, looked up): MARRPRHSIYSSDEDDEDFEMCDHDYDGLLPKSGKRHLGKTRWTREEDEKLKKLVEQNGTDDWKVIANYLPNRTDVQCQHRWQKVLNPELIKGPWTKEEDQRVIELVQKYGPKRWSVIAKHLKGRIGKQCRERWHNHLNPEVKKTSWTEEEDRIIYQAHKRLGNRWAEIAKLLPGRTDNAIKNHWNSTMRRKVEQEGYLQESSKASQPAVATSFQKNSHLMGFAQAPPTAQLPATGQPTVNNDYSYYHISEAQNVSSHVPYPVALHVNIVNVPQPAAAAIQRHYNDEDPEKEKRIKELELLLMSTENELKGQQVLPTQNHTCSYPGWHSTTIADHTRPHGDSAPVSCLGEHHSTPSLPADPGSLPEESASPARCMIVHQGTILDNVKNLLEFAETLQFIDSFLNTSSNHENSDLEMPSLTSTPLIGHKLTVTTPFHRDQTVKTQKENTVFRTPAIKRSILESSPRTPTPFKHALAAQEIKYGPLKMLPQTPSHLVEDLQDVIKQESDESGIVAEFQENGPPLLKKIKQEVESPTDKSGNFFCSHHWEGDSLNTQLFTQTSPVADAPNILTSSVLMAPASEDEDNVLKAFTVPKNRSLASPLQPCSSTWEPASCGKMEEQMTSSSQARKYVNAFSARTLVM
Chain of Hepatocyte nuclear factor 3-beta (Homo sapiens) (Q9Y261 whole entry, looked up): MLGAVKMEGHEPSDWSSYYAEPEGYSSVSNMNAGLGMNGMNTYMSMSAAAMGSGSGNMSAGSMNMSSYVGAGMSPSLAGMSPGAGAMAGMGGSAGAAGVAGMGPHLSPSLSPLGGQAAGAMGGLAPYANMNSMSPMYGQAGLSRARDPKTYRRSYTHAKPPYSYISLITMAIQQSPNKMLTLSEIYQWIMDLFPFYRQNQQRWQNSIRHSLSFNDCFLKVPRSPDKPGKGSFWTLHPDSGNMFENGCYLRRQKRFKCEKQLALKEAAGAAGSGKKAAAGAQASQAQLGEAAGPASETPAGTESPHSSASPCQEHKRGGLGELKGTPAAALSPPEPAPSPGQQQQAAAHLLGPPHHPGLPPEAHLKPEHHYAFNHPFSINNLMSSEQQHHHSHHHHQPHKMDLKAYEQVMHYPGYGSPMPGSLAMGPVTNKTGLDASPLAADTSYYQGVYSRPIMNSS
Chain of Hypoxia-inducible factor 1-alpha (Homo sapiens) (Q16665 whole entry, looked up): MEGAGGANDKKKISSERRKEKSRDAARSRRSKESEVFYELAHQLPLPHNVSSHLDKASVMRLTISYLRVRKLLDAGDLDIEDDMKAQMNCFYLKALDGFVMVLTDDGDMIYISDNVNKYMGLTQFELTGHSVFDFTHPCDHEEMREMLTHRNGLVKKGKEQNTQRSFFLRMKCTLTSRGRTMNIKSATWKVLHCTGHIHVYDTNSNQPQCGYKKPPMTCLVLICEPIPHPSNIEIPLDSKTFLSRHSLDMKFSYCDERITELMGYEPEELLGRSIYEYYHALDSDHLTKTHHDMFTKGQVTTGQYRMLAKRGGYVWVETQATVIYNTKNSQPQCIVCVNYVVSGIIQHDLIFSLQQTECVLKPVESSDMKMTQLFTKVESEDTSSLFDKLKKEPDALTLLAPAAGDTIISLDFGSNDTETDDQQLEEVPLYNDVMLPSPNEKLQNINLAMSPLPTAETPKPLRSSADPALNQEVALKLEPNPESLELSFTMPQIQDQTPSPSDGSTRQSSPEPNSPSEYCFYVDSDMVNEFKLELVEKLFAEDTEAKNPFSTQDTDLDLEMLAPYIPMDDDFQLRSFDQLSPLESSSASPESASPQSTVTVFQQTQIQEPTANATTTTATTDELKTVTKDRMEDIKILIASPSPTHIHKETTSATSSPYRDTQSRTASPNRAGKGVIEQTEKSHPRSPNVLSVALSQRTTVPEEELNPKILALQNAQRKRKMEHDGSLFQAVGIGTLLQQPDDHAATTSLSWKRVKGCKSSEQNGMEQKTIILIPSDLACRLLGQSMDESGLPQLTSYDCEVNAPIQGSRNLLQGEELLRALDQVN
Chain of Nuclear respiratory factor 1 (Homo sapiens) (Q16656 whole entry, looked up): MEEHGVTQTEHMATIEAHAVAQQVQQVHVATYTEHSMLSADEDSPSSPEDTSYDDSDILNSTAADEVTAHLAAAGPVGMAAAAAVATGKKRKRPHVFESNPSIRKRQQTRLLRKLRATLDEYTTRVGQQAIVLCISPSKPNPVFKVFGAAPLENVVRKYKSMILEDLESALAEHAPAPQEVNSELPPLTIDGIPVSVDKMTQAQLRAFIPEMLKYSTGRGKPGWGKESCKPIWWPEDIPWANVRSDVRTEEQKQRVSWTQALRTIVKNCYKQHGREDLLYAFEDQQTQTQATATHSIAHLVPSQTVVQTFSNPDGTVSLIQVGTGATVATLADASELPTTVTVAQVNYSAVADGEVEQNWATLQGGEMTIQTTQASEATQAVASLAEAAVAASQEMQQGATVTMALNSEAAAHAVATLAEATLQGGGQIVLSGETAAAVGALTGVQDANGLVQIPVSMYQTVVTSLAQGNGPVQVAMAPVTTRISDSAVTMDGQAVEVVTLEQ
Chain of Transcription factor Sp1 (Homo sapiens) (P08047 whole entry, looked up): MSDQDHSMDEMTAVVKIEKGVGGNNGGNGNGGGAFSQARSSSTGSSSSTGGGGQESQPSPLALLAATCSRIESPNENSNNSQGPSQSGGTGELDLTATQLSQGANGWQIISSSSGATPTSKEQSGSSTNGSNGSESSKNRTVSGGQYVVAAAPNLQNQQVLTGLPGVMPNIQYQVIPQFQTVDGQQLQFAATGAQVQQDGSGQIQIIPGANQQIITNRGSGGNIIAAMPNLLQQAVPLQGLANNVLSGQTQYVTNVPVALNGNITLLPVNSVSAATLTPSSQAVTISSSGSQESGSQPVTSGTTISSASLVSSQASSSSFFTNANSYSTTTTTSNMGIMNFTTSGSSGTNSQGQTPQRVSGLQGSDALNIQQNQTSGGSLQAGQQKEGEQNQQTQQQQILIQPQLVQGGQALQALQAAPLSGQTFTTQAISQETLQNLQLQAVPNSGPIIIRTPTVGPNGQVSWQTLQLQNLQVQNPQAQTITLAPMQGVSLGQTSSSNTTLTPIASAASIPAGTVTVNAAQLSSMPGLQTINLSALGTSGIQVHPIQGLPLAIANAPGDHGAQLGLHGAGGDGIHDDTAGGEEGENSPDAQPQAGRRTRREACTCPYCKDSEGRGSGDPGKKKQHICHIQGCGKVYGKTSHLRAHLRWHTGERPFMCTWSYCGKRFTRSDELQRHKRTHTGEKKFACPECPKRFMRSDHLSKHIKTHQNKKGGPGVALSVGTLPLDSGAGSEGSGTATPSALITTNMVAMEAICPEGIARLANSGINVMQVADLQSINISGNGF
Chain of bovine Estrogen Receptor (ER), ESR1 (gene 407238) (P49884 whole entry, looked up): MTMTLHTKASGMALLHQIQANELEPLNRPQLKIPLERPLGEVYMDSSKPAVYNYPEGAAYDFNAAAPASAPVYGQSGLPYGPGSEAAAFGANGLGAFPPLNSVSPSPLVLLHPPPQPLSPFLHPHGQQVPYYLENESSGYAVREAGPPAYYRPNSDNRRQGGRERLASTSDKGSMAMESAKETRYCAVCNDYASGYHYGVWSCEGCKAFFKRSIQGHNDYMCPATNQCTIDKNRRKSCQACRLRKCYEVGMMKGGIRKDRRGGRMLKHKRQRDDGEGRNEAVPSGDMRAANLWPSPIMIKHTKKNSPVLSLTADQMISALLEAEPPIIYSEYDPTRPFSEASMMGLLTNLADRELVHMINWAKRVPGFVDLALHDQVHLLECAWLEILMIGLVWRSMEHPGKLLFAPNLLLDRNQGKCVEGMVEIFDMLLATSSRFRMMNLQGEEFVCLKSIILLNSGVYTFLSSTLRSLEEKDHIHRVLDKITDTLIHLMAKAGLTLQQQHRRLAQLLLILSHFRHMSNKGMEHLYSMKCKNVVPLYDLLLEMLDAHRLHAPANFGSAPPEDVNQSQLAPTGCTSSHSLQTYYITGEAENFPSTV

Take `COc1ccc(C(=O)c2ccccc2O)c(O)c1`: the outcome in test [1] and in test [2] was inactive.

Take `Nc1nc(N)c2nc(-c3ccccc3)c(N)nc2n1`: the call in [3], in test [1] and in test [2] was inactive.

For `Brc1ccc(Oc2ccc(Br)cc2)cc1`, the result in [4], in test [5], in [7], in test [8], in [9] and in test [10] was inactive. In addition, the compound was called inactive in test [11], in test [12], in [13], in test [14], in test [16] and in [17]. In addition, the compound was called inactive in test [18], in test [19], in test [20], in test [1] and in test [2]. Moreover, the half-maximal activity concentration (AC50) in test [6] is 56.5 µM (active); in test [15] it was 100 µM (active).

Take `CCC(C)(CCC(C)C)C(=O)O` (stereo not given): the compound was called inactive in test [4], in test [5], in [6], in test [7], in [8] and in test [9]. For the same compound, the result in test [10], in test [11], in test [12], in test [13], in [14] and in test [15] was inactive. For the same compound, the compound was called inactive in [16], in test [17], in test [18] and in [19].

On to `CCO[Si](CCCN)(OCC)OCC`, for which the compound was classed as inactive in test [4], in test [5], in test [6], in test [7], in test [8] and in test [9]. Also, the call in [10], in test [11], in test [12], in test [13], in test [14] and in test [15] was inactive. Further, the result in test [16], in test [17], in test [18], in test [19] and in test [20] was inactive.

In the case of `O=[N+]([O-])c1ccc(ON=Cc2cc(Br)c(O)c(Br)c2)c([N+](=O)[O-])c1`, in test [3], the result was inactive.

`CCOC(=O)c1ccccc1`: the compound was classed as inactive in [4], in test [6], in test [7], in test [8], in test [9] and in test [10]. The outcome in test [12], in [13], in test [14], in test [15], in test [16] and in test [17] was inactive. For the same compound, the compound was classed as inactive in test [18], in test [19] and in [20]. The results for the AC50 in [5] and in test [11] were 128 µM (active) and 28 µM (active), respectively.

As usually defined, the AC50 is the midpoint of the concentration-response curve, whichever way the signal moves.
